What was measured:
Assay in all cases: log2 ratio of Biotin-Ahx-Ub-VS probe labelling (fragment/DMSO); higher = less target engagement (more negative = stronger competition), active = hit call of the paper (q ≤ 0.05, log2 ratio ≤ -1)
Details in all cases: compound concentration: 200 uM; treatment time: 3 h
OTUD6B = target: T1, OTUD6B (UniProt Q8N6M0)
T1 sequence (whole entry): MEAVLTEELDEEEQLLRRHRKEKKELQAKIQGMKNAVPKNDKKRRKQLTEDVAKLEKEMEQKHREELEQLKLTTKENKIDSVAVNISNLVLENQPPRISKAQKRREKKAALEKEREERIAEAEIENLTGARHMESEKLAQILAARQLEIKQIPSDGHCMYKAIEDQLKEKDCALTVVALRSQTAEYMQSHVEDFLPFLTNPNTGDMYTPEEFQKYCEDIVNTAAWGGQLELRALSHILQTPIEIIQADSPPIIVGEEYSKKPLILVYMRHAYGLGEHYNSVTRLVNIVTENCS
Method in brief: (§1)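 Lysate from HEK293T cells, 495 µg per sample in Tris/CHAPS/IGEPAL buffer with protease inhibitors, was treated for 3 h in triplicate with fragment at 200 µM or vehicle. Biotin-Ahx-Ub-VS was next added at 0.5 µM final for 1 h. The labelled DUBs were enriched with NeutrAvidin, digested with LysC and trypsin, and run by diaPASEF LC-MS/MS, with values given as average log2 fragment/vehicle ratios by unpaired t-test on global-median-normalised Spectronaut quantities of proteins with ≥2 unique peptides.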

OTUD7B = target: T2, OTUD7B (UniProt Q6GQQ9)
T2 sequence (whole entry): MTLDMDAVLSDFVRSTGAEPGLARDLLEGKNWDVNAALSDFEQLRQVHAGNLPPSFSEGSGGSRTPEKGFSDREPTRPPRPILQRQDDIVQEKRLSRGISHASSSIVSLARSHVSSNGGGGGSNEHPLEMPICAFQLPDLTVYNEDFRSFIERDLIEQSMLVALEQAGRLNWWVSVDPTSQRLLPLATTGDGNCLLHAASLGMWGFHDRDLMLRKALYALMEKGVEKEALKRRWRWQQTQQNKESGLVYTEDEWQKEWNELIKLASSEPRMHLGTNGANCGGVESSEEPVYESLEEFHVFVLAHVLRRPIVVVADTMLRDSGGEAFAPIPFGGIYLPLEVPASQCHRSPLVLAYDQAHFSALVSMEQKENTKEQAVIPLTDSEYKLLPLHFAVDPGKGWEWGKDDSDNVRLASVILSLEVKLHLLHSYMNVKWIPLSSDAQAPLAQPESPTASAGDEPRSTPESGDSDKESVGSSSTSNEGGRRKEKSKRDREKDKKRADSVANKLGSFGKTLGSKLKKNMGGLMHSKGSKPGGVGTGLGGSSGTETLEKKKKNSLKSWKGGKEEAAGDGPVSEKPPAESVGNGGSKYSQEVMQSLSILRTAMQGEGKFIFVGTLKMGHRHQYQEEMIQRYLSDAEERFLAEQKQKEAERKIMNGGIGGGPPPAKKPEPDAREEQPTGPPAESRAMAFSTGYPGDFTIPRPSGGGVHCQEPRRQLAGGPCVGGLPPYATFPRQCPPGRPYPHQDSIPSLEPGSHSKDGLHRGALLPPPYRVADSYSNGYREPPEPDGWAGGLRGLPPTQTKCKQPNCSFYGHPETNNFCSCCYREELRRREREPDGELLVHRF
Method in brief: as §1

PRPF8 = PRPF8 (UniProt Q6P2Q9)
Method in brief: as §1

PSMD7 = target: T3, PSMD7 (UniProt P51665)
T3 sequence (whole entry): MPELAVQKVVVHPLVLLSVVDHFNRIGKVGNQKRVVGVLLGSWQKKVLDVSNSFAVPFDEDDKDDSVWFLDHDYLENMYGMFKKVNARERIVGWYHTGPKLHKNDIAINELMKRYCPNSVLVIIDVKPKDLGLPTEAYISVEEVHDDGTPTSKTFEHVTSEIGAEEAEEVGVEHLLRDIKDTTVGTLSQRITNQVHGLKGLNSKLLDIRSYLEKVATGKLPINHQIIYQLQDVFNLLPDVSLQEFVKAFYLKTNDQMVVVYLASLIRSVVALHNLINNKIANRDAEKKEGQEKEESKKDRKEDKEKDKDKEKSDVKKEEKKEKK
Method in brief: as §1

UCHL1 = UCHL1 (UniProt P09936)
UCHL1, sequence (P09936 whole entry, looked up): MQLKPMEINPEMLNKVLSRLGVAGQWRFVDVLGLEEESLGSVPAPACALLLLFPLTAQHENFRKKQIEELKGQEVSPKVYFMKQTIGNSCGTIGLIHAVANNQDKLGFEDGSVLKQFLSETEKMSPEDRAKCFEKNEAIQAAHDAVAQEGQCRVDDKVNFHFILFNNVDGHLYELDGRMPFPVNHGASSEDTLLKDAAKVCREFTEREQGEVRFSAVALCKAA
Method in brief: as §1

UCHL3 = target: T4, UCHL3 (UniProt P15374)
T4 sequence (whole entry): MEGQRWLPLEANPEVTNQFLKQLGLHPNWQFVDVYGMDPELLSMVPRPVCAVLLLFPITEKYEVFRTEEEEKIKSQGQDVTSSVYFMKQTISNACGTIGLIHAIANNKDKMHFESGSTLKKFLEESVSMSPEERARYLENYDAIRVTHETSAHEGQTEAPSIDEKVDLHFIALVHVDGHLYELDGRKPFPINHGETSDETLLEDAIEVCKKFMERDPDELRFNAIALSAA
Method in brief: as §1

UCHL5 = target: T5, UCHL5 (UniProt Q9Y5K5)
T5 sequence (whole entry): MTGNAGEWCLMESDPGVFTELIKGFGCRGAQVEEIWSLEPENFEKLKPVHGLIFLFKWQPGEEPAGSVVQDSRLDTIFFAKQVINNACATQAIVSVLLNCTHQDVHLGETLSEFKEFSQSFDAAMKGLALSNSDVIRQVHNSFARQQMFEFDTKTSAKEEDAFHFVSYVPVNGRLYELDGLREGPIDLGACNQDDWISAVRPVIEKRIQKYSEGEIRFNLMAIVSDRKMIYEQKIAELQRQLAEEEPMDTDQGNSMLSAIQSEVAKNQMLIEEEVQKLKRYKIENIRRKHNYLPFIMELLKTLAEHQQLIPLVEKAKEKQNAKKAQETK
Method in brief: as §1

USP10 = USP10 (UniProt Q14694)
USP10, sequence (Q14694 whole entry): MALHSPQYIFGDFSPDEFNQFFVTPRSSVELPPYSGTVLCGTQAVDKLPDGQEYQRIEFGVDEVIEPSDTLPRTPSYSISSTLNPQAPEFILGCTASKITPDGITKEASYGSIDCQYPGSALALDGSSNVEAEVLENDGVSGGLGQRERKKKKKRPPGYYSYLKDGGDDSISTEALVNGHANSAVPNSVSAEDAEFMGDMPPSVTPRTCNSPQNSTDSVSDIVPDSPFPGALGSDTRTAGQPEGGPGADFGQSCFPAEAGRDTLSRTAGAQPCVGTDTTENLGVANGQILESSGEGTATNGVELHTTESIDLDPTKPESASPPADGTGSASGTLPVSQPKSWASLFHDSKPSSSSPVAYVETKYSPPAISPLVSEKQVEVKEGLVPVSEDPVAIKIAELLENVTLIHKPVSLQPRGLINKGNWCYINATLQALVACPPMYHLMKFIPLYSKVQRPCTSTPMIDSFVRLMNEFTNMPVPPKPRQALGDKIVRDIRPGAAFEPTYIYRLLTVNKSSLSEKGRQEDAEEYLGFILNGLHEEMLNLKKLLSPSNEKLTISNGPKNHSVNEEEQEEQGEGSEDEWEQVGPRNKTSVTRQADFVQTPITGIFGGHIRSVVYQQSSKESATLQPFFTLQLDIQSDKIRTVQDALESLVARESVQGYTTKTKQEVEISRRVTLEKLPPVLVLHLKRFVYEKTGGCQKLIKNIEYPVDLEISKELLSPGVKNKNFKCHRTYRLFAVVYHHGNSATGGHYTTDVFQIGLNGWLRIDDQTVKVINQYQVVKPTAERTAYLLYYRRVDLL
Method in brief: as §1

USP15 = target: T6, USP15 (UniProt Q9Y4E8)
T6 sequence (whole entry): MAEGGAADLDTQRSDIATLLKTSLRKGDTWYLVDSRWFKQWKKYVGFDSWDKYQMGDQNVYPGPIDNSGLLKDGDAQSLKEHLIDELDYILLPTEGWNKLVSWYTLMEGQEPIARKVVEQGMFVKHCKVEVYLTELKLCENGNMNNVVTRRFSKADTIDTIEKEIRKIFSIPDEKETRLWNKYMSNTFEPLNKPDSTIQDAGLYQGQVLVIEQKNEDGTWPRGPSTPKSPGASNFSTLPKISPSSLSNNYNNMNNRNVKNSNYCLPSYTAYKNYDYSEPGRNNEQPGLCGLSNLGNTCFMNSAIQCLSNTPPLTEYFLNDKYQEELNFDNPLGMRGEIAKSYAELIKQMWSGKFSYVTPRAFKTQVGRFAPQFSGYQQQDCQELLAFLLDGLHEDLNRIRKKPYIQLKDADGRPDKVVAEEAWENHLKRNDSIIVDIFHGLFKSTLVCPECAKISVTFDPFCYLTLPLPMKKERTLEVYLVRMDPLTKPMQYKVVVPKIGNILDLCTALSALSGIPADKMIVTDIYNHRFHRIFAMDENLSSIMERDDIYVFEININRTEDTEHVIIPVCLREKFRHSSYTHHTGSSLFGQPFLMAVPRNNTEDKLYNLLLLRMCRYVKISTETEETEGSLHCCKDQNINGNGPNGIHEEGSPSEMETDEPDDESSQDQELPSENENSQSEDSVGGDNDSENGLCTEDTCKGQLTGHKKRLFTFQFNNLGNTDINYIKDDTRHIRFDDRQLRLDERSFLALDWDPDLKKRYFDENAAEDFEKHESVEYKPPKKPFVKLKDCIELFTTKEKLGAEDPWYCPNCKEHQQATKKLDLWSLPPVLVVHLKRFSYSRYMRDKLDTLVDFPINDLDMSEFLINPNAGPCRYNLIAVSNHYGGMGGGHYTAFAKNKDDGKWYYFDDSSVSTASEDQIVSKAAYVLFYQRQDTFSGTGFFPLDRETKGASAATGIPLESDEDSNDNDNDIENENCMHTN
Method in brief: as §1

USP16 = USP16 (UniProt Q9Y5T5)
USP16, sequence (Q9Y5T5 whole entry, looked up): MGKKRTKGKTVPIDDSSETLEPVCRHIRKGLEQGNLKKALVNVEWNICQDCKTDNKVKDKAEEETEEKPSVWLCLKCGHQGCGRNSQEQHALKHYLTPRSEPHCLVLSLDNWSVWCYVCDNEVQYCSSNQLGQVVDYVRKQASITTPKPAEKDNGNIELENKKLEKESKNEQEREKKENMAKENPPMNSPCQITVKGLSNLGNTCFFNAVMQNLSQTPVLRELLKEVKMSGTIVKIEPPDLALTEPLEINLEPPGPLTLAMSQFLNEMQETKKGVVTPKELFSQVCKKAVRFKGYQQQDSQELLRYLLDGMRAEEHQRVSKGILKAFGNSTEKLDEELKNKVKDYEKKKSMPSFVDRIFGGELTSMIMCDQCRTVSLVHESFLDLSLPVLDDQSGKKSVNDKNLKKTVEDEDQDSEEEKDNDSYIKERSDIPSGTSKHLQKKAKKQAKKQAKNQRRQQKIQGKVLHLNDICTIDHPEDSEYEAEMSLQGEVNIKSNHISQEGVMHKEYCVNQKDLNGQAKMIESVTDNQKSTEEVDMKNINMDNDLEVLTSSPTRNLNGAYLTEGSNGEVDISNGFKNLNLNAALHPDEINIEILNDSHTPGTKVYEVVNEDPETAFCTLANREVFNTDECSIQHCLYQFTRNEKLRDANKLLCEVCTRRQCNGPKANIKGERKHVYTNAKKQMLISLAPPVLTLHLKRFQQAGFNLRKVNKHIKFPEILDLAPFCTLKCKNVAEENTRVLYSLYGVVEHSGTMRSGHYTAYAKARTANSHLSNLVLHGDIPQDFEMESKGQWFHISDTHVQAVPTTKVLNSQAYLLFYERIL
Method in brief: as §1

Measured: log2 ratio of Biotin-Ahx-Ub-VS probe labelling

O=C(CCl)NCc1cccc(F)c1
active: UCHL1 -1.24
inactive: OTUD6B -0.0396 | OTUD7B -0.597 | PRPF8 -0.208 | PSMD7 -0.138 | UCHL3 0.227 | UCHL5 -0.0221 | USP10 -0.156 | USP15 -0.273 | USP16 -0.133

From the supplement of paper PMC11732987, “Enantioselective OTUD7B fragment discovery through chemoproteomics screening and high-throughput optimisation” (Communications Chemistry, 2025)
